# Source: PubChem BioAssay (NCATS)
# Inconclusive results are not listed. Active and inactive are the calls of the source. Calls come from the whole dose curve; as a rule, active = well fitted cell-killing curve with a large enough effect; inconclusive = small, poorly fitted or top-dose-only effect; inactive = flat fitted curve, though single readings scatter.
# Assay: NCATS anti-infectives library activity on HEK293 viability as a counter-qHTS vs the C. elegans viability qHTS (AID 1745854)
# Conditions: HEK293 viability counter-screen; series mostly up to 41.8 µM; activity change, negative = cytotoxicity: at the top concentration
# Excerpt: Assay Development and Screening Technology Laboratory (ADST)
# National Center for Advancing Translational Sciences (NCATS), Rockville, MD
# National Institute of Health (NIH), Bethesda, Maryland
# Caenorhabditis elegans has helped elucidate the evolutionarily conserved genetics underlying pathways and cellular processes implicated in human disease and may be ideally positioned to reveal novel pharmacological properties of exiting drugs. The organism's short life cycle and microscopic size is applicable to the technical requirements of high-throughput screening. Here a quantitative high-throughput screening (qHTS)-based forward chemical biology platform has been developed using C. elegans. 384-well microtiter plate laser scanning cytometry was used in the rapid detection and quantification of the fluorescent protein-encoded phenotype to score worm viability. In a proof-of-concept study, the pharmacological qHTS profile obtained from a library of 643 anti-infective compounds.
# 1. Inglese, J., Auld, D. S., Jadhav, A., Johnson, R. L., Simeonov, A., Yasgar, A., Zheng, W., and Austin, C. P. (2006) Quantitative high-throughput screening: A titration-based approach that efficiently identifies biological activities in large chemical libraries, P Natl Acad Sci USA 103, 11473-11478.
# 2. Auld, D. S., Johnson, R. L., Zhang, Y. Q., Veith, H., Jadhav, A., Yasgar, A., Simeonov, A., Zheng, W., Martinez, E. D., Westwick, J. K., Austin, C. P., and Inglese, J. (2006) Fluorescent protein-based cellular assays analyzed by laser-scanning microplate cytometry in 1536-well plate format, Method Enzymol 414, 566-589.
# 3. Zuck, P., Lao, Z., Skwish, S., Glickman, J. F., Yang, K., Burbaum, J., and Inglese, J. (1999) Ligand-receptor binding measured by laser-scanning imaging, Proc Natl Acad Sci U S A 96, 11122-11127.
# PROTOCOL TABLE (as described by Inglese J, Shamu CE and Guy RK. 2007)
# SEQUENCE No. (e.g., 1, 2, 3, etc.); […] (e.g., C. elegans, Compounds, Incubation, Read, etc.); VALUE and DESCRIPTION.
# 1. Compounds. Library compounds and digitonin control added at 25 nL per well to 7 assay ready 1536-well Greiner white/solid bottom high base, TC plates and two DMSO control plates, transferred by Echo acoustic dispenser.
# 2. Cells. Seed 1500 HEK293 per well in 6 uL into assay ready Greiner 1536-well plates.
# 3. Incubation. Incubate plated cells with compounds at 37C in 5% CO2, 95% RH for 24 hr.
# 4. Reagent. Add 4 uL of CellTiter-Glo reagent from Promega per well of Greiner 1536-well plates with BioRAPTR FRD.
# 5. Incubation. Incubate treated cells at room temperature for 10 min., protect from light.
# 6. Detector. CellTiter-Glo luminescence measured using CCD-based camera (Viewlux) with settings as follows: Exposure, 1 sec; Gain, High; Speed, Slow; Binning, 2X.
# NOTES (numbers refer to Sequence numbers above; values are from representative experiments)
# 1. NIH Anti-Infectives library pre-dispensed into 7 assay ready 1536-well Greiner white/solid bottom high base, TC plates with Echo 555 acoustic dispenser. Most compounds dispensed at 10 mM high concentration and plated in 7-pt 1:5 inter-plate titration at 25 nl / well for a final assay concentration range of 41.7 uM - 2.7 nM. Two 1536-well Greiner assay plates of DMSO plated as screening controls to be read at the beginning and the end of the screen. Controls included DMSO vehicle control added at 25 nl/well to each well of column 1 and […] (83.3 uM final assay concentration), and Digitonin titrated 1:2 at 25 nl/ well to column 4 in duplicate for a final assay concentration range of 83.3 uM - 2.5 nM.
# 2. HEK293 cells grown for 48 hr in one T175 culture flask in DMEM high glucose media supplemented with 10% FBS and 1% Pen/Strep antibiotic. Cells trypsinized and diluted in 10 ml supplemented media, strained through 40 µm cell strainer, and diluted to a total volume of 40 ml with supplemented media. […]
# % is set by controls: 0 for no effect and ±100 for the full control effect; potency is the fitted concentration of half-maximal effect.
SMILES,"activity change, negative = cytotoxicity",Potency
CC(C)[C@H](C(=O)Nc1ccc(C(=O)NO)cc1)c1ccccc1,1.62% (inactive),–
O=C(CCCCCCNC(=O)c1cnc(N(c2ccccc2)c2ccccc2)nc1)NO,1.02% (inactive),–
COc1ccc(-n2nc(C(N)=O)c3c2C(=O)N(c2ccc(N4CCCCC4=O)cc2)CC3)cc1,6.06% (inactive),–
Cc1coc2c1C(=O)C(=O)c1c-2ccc2c1CCCC2(C)C,-10.4% (inactive),–
COc1cccc2c(NCc3ccccc3)nc(-n3c(N)nc4ccccc43)nc12,–,7.08 µM (active)
CC(C)(C)OC(=O)Nc1ccc(-c2cc(C(=O)NCCCCCCC(=O)NO)no2)cc1,-18.2% (inactive),–
Nc1ccccc1NC(=O)c1ccc(CNc2nccc(-c3cccnc3)n2)cc1,-14.8% (inactive),–
COc1cc2c(cc1-c1c(C)noc1C)ncc1[nH]c(=O)n([C@H](C)c3ccccn3)c12,-12.8% (inactive),–
NC(=O)c1cccc2cn(-c3ccc([C@@H]4CCCNC4)cc3)nc12,0.62% (inactive),–
CN(C)Cc1c(C(=O)NCCOc2ccc(C(=O)NO)cc2)oc2ccccc12,1.68% (inactive),–
Nc1ccn([C@@H]2CS[C@H](CO)O2)c(=O)n1,-16.9% (inactive),–
Nc1ccccc1NC(=O)c1ccc(CNC(=O)OCc2cccnc2)cc1,1.43% (inactive),–
